# Source: PubChem BioAssay
# The source made the active and inactive calls.
# Columns and labels:
# Albumin (Bos taurus) = Albumin (Bos taurus) (UniProt P02769); experiment: compounds binding labelled BSA control protein – biochemical, small-molecule microarray, Alexa647 label, 635/667 nm fluorescence, artefact control for SMM control protein annotation, profiling panel (AID 1118); settings: BSA-A647 binding, fluorescence 635 nm, higher = more signal;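 note: score merges 667 nm emission intensity and signal-to-noise per printed compound spot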
# Albumin (Bos taurus), sequence (P02769 whole entry, looked up): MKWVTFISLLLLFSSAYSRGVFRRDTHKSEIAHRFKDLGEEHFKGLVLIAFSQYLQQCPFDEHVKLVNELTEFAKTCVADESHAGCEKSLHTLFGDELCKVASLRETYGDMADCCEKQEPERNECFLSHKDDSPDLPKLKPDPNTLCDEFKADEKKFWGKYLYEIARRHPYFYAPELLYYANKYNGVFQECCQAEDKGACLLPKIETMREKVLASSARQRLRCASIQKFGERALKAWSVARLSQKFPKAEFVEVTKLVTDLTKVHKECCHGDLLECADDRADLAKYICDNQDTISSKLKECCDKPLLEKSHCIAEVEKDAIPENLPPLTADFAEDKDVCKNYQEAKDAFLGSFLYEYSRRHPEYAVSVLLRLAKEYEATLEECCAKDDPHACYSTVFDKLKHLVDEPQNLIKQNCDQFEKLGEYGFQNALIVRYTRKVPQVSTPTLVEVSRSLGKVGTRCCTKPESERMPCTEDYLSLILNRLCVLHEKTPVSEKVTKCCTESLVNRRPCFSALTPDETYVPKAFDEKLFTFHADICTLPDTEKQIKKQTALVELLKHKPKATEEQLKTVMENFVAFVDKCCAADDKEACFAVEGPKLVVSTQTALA
# [1] = probe aXIP binding to arrayed compounds – biochemical, NeuroSMM set, 635/667 nm fluorescence, primary screen (AID 1119); settings: small-molecule microarray, higher = more signal, called active from +8 up or from −8 down;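 note: probe is the protein aXip251-270 applied at 1 µg/mL to compound-printed slides; binding of probe to printed compounds measured as 667 nm fluorescence plus signal to noise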
# [2] = probe aNOTCH3 binding on compound microarray – biochemical, small-molecule microarray, 635/667 nm fluorescence, primary screen (AID 1120); settings: higher = more signal;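 note: probe is a biotin-tagged antibody raised against NOTCH3 rather than NOTCH3 protein; score merges spot fluorescence near 667 nm with spot signal to noise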
# [3] = probe aNOTCH2 binding on compound microarray – biochemical, small-molecule microarray, 635/667 nm fluorescence, primary screen (AID 1121); settings: higher = more signal;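 note: score merges feature fluorescence read at 667 nm with its signal to noise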
# [4] = target: Carbonic anhydrase 2 (Homo sapiens) (UniProt P00918); experiment: compounds binding carbonic anhydrase 2 – biochemical, small-molecule microarray, Alexa647-labelled CAII, profiling panel (AID 1122); settings: CAII-A647 binding fluorescence, higher = more signal
# [5] = COS7 lysate on small-molecule microarray, probe aHis, 635 nm (AID 1123); settings: COS7 cell lysate, fluorescence, higher = more signal;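 note: z-score combines 667nm fluorescence intensity with signal-to-noise per printed compound spot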
# [6] = probe aLAP1 signal on lysate-treated microarray – cell lysate, small-molecule microarray, COS7 lysate, primary screen (AID 1124); settings: probe aLAP1, fluorescence, higher = more signal;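 note: lysate comes from COS7 cells expressing LAP1 and is applied at 0.3 µg/mL; score merges spot fluorescence near 667 nm with signal-to-noise over triplicate slides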
# Sam68 (KHDRBS1) = experiment: compounds binding KHDRBS1 protein – biochemical, small-molecule microarray, 635 nm fluorescence, primary screen (AID 1125); settings: higher = more signal;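 note: score merges 667 nm channel intensity with signal to noise over triplicate slides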
# [7] = test system: Chordin-like protein 2 (CHRDL2); experiment: compounds binding chordin-like 2 – biochemical, small-molecule microarray, 635 nm fluorescence, primary screen (AID 1126); settings: fluorescence 635 nm, higher = more signal;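 note: printed compound slides probed with Chrdl2 protein at 4 µg/mL for 1 h at 4 C; score merges 667 nm emission intensity with signal to noise over three replicate slides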
# [8] = target: Concanavalin-A (Canavalia ensiformis) (UniProt P02866); experiment: compounds binding concanavalin A lectin – biochemical, small-molecule microarray, Alexa647 label, 635 nm, artefact control for SMM control protein annotation, primary screen (AID 1127); settings: ConA-A647 binding fluorescence, higher = more signal;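 note: z combines 667 nm emission intensity with signal-to-noise across three replicate slides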
# Concanavalin-A (Canavalia ensiformis), sequence (P02866 whole entry, looked up): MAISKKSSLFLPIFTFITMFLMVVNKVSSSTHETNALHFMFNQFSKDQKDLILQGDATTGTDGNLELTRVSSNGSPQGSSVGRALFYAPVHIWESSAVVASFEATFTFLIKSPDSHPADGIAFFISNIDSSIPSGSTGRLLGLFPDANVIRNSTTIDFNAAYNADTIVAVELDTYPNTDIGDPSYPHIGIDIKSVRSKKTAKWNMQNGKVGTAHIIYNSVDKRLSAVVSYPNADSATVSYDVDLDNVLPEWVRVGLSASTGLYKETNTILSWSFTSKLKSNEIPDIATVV
# [9] = compounds binding Alexa647 anti-His antibody – biochemical, small-molecule microarray, 635 nm fluorescence, artefact control for SMM control protein annotation, primary screen (AID 1128); settings: higher = more signal;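 note: score merges feature fluorescence with signal-to-noise for each printed compound spot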
# [10] = test system: Human papillomavirus type 1a E7 protein (residues 1-88); experiment: HPV1a E7 small-molecule binders, primary screen, biochemical, small-molecule microarray, residues 1-88, 635 nm (AID 1129); settings: small-molecule microarray binding, fluorescence 635 nm; higher = more signal
# [11] = target: Focal adhesion kinase 1 (Homo sapiens) (UniProt Q05397); experiment: PTK2 protein binding on printed compound slides – biochemical, small-molecule microarray, 635/667 nm fluorescence, BSA, DTT, primary screen (AID 1130); settings: 635 nm fluorescence, higher = more signal;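 note: composite of spot emission at 667 nm and signal to noise over triplicate slides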
# Focal adhesion kinase 1 (Homo sapiens), sequence (Q05397 whole entry, looked up): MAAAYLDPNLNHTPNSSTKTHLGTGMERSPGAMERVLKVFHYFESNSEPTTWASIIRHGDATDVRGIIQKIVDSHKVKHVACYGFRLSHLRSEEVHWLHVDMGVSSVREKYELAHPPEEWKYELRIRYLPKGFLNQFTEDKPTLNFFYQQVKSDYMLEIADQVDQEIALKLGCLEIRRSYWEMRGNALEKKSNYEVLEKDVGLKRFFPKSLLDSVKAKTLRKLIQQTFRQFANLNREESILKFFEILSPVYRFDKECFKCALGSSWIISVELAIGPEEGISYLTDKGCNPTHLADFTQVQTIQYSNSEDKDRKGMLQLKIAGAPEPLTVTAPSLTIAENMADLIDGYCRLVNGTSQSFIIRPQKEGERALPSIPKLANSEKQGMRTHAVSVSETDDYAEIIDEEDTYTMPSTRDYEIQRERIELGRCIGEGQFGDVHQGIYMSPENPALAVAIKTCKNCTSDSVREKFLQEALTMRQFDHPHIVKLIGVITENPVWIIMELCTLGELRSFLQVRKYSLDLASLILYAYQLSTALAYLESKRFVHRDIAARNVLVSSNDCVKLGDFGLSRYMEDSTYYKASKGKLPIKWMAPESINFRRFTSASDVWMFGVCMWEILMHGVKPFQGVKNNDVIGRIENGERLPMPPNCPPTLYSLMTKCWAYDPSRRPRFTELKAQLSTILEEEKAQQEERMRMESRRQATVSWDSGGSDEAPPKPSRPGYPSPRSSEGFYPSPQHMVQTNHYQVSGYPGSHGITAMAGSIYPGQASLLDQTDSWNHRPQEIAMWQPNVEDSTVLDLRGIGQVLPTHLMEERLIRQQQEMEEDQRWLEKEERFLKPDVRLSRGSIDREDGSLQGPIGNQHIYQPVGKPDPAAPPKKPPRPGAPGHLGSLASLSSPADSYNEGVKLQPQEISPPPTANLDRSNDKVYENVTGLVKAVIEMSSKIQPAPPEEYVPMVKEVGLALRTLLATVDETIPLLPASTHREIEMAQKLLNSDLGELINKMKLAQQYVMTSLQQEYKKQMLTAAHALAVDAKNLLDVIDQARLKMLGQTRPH
# [12] = test system: Fibrinogen (Alexa647-labelled); experiment: Alexa647-fibrinogen binding to printed small molecules – biochemical, small-molecule microarray, 635/667 nm fluorescence, artefact control for SMM control-protein annotation, profiling panel (AID 1131); settings: fibrinogen-A647 binding fluorescence, higher = more signal;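 note: z-score merges 667 nm fluorescence with per-spot signal-to-noise over triplicate slides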
# [13] = target: Follistatin (Homo sapiens) (UniProt P19883); experiment: FST protein binding to printed compounds – biochemical, small-molecule microarray, 635/667 nm fluorescence, primary screen (AID 1132); settings: 635 nm fluorescence, higher = more signal
# Follistatin (Homo sapiens), sequence (P19883 whole entry, looked up): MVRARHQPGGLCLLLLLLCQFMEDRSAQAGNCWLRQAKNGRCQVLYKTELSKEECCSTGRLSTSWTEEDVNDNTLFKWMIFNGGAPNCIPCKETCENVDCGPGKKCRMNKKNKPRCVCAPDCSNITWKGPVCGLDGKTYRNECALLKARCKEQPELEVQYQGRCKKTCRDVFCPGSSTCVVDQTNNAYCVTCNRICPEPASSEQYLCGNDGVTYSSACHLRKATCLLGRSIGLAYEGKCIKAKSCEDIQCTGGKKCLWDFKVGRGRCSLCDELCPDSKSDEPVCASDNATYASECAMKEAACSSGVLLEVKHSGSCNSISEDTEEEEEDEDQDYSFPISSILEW
# [14] = target: Fibroblast growth factor 2 (Homo sapiens) (UniProt P09038); experiment: basic fibroblast growth factor binding to printed compounds – biochemical, small-molecule microarray, 635/667 nm fluorescence, primary screen (AID 1133); settings: FGF2, fluorescence 635/667, higher = more signal
# Fibroblast growth factor 2 (Homo sapiens), sequence (P09038 whole entry, looked up): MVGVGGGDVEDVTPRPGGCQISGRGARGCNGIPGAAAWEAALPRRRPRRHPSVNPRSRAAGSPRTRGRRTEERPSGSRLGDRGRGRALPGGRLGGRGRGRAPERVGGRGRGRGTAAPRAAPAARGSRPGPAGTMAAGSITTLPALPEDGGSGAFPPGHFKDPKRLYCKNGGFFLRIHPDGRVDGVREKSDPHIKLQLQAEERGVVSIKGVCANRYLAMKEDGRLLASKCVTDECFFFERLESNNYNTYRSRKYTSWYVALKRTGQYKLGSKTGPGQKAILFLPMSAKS
# [15] = JC-1 mitochondrial potential readout, lung cancer cells – cell-based, A549, JC-1 fluorescence, basal, 24 h, 100 nL, profiling panel (AID 1138); settings: higher = more signal;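 note: A549 lung adenocarcinoma cells under basal conditions with no added stimulus; test concentration not given here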
# Lefty1 = Lefty1 protein binding to printed compounds – biochemical, small-molecule microarray, 635/667 nm fluorescence, primary screen (AID 1139); settings: fluorescence 635/667, higher = more signal
# [16] = test system: wheat germ agglutinin (Triticum aestivum), Alexa647-labelled; experiment: Alexa647-WGA lectin binding to printed small molecules – biochemical, small-molecule microarray, 635/667 nm fluorescence, artefact control for SMM control-protein annotation, profiling panel (AID 1140); settings: WGA-A647 binding, 635 nm fluorescence, higher = more signal;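 note: score merges 667 nm feature emission with signal to noise over triplicate slides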
# [17] = target: Luciferin 4-monooxygenase (Photinus pyralis) (UniProt P08659); experiment: inhibition of purified Photinus pyralis luciferase – biochemical, luminescence, purified enzyme, 2006 set, primary screen (AID 1141); settings: purified firefly luciferase, SteadyGlo luminescence, 30 min; higher = more signal, called active from +8 up or from −8 down;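 note: cell-free assay with purified firefly luciferase at 100 ng per well in PBS; test concentration not given here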
# Luciferin 4-monooxygenase (Photinus pyralis), sequence (P08659 whole entry, looked up): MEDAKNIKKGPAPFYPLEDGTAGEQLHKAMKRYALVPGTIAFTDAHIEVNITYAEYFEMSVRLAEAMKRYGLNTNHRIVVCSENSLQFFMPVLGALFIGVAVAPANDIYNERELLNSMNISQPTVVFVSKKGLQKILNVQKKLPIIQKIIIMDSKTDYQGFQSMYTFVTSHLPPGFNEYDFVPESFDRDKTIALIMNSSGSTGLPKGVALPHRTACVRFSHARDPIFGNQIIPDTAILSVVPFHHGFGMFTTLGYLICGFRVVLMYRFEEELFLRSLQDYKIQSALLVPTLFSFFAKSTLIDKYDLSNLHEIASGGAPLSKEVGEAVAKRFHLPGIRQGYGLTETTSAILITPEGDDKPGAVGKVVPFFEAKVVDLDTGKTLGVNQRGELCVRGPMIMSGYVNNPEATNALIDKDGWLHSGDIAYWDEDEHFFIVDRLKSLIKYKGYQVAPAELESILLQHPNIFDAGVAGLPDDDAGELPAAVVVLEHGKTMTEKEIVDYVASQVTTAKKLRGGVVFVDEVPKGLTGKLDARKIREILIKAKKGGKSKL
SMILES,composite z-score (Albumin (Bos taurus)),composite Z-score [1],composite z-score [2],composite z-score [3],composite z-score [4],composite z-score [5],composite z-score [6],composite z-score (Sam68 (KHDRBS1)),composite z-score [7],composite z-score [8],composite z-score [9],composite z-score [10],composite z-score [11],composite z-score [12],composite z-score [13],composite z-score [14],z-score [15],composite z-score (Lefty1),composite z-score [16],z-score [17]
NC(=O)NCC#Cc1ccc2c(c1)[C@]1(C(=O)N2)[C@H](c2ccccc2OCCO)N2[C@H](c3ccccc3)[C@H](c3ccccc3)OC(=O)[C@H]2[C@@H]1C(=O)O,0.276,0.155 (inactive),-0.245,-0.0772,0.496,0.259,0.931,0.293,-0.128,0.96,-0.241,-0.464,-0.178,0.277,0.728,0.387,-0.545,0.477,0.225,-0.521 (inactive)
COc1ccc([C@H]2OC[C@@H]3C[C@H](Cc4ccccc4)C(=O)N32)cc1,-0.0141,-0.397 (inactive),0.03,-0.101,-0.0065,0.0949,-0.0729,0.0535,0.0962,0.512,0.606,0.358,0.0039,0.179,0.416,0.511,0.239,0.374,0.582,-0.0539 (inactive)
CCCC[C@@H]1C[C@H]1[C@@H](NC(=O)c1cccs1)c1ccccc1C(F)(F)F,0.485,-0.147 (inactive),0.265,0.0117,0.431,2.62,0.588,1.27,-0.319,1.08,1.01,1.2,-0.157,0.982,-0.152,0.28,0.245,-0.716,0.839,1.75 (inactive)
